Here are results for seven sequences from the supplement of paper PMC6555819.

Common to all, as to test: PBM binding z-score (relative to random genomic background probes); higher = stronger binding; sequences stand for … in GC…GCGATTGACAGCGTAGAATGAAGG
Experiment [1] relates to RARb homodimer (NR concentration 270 nM). The method in brief: (§1)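 Scanned fluorescence from custom Agilent 4×180K protein-binding microarrays was regression-normalized. Binding z-scores use random background probes as reference. Ligand-free nuclear receptor dimers were incubated on the arrays for 1 h and detected with antibodies against each partner (one per run).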
The subject of experiment [2] is RARg:RXRa (NR concentration 270 nM, RXRa partner concentration 90 nM). Summed up:
as §1

Experiment [3] has as its system RARg homodimer (NR concentration 270 nM). The method in brief:
as §1

Experiment [4] deals with RXRa DBDmut IVT, anti-RXR (DBD mutation: RXRa K156A/R161A, NR concentration 90 nM). Summed up:
as §1

Experiment [5] deals with RXRa homodimer (NR concentration 180 nM). The method in brief: as §1
Experiment [6] has as its system THRa:RXRa (NR concentration 90 nM, RXRa partner concentration 90 nM). The method in brief: as §1
Experiment [7] deals with THRa homodimer (NR concentration 90 nM). The method in brief:
as §1

For experiment [8], the system named is VDR homodimer (NR concentration 270 nM). The method in brief:
as §1

CCTACTGGGCCATTCAGACGTCATTGATCATATG: the PBM binding z-score in experiment [1] is -0.514; in experiment [2], -0.25; in experiment [3], 0.169; in experiment [4] it was -0.119; in experiment [5] it was -0.341; in experiment [6] it was -0.533. Moreover, the values for the PBM binding z-score in experiment [7] and in experiment [8] were -0.741 and -0.378, respectively.

With CGAACTAGGTCAGAACAGGTCAGTGAAGGATGAT, the PBM binding z-score in experiment [1] worked out at 3.88; in experiment [2], 3.47; in experiment [3], 4.34; in experiment [4] it was 1.03; in experiment [5], 2.22; in experiment [6], 4.08. The figures for the PBM binding z-score in experiment [7] and in experiment [8] were 0.526 and 0.955, respectively.

On to AGAACGAGTGCACGCTGAGTTGATAGCAGAGTAG, for which the PBM binding z-score was -0.576 in experiment [1]; 0.354 in experiment [2]; 0.356 in experiment [3]; 3.07 in experiment [4]; 0.384 in experiment [5]; -0.0909 in experiment [6]. For the same sequence, the PBM binding z-score was -0.746 in experiment [7] and 2.64 in experiment [8].

Take ATCGAAAGGTCGTGAGGTGAGTATGCAGAAAGGC: the PBM binding z-score in experiment [1] amounted to 3.26; in experiment [2], 4.63; in experiment [3] it was 4.17; in experiment [4], 1.02; in experiment [5], 5.27; in experiment [6], 3.56. For the same sequence, the PBM binding z-score in experiment [7] came out at 1.71; in experiment [8] it was 0.782.

As for GATACAGGGTCAGCTAGAGGCTAGAGTATGGAAA, the PBM binding z-score in experiment [1] worked out at 2.76; in experiment [2] it was 5.74; in experiment [3] it was 4.56; in experiment [4], 0.988; in experiment [5], 4.23; in experiment [6], 2.86. Moreover, the PBM binding z-score is 0.194 in experiment [7] and 0.266 in experiment [8].

On to ATCTCTAGGTAAGACTCAGTTCCGTGAAGAACGC, for which the PBM binding z-score is 0.119 in experiment [1]; -0.049 in experiment [2]; -0.0446 in experiment [3]; 0.432 in experiment [4]; -0.116 in experiment [5]; 0.287 in experiment [6]. Besides, the PBM binding z-score was determined as 0.766 in experiment [7] and 0.435 in experiment [8].

For the sequence CCGACTGGGGCAAGGTTAACATAACGCACAGCCA, the PBM binding z-score in experiment [1] was 1.47; in experiment [2], 1.3; in experiment [3], 1.3; in experiment [4] it was -0.45; in experiment [5] it was 1.38; in experiment [6] it was 1.37. Moreover, the PBM binding z-score in experiment [7] was -0.033; in experiment [8], 0.172.
